# Data from publication PMC5540273 (PLoS ONE, 2017).
# What was measured:
# Conditions in all cases: concentration: 1 μM, replicates: in singlicate; n = 1
# [1] = system: AAK1
# [2] = system: ABL1-nonphosphorylated
# [3] = system: ABL1-phosphorylated
# [4] = system: ABL2
# [5] = system: ACVR1B
# [6] = system: ACVR1
# [7] = system: ACVR2A
# [8] = system: ACVR2B
# [9] = system: ACVRL1
# [10] = system: T1, ADCK3
# T1 construct: gene CABC1
# 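Also: KINOMEscan kinase panel screen.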
SMILES,%Inh [1],%Inh [2],%Inh [3],%Inh [4],%Inh [5],%Inh [6],%Inh [7],%Inh [8],%Inh [9],%Inh [10]
CN(C)Cc1ccc(-c2ccc3c(Nc4ccc(Oc5ccccn5)cc4)ccnc3c2)o1 [GW567148],0%,89%,32%,18%,0%,0%,0%,38%,0%,0%
Cl.Cl.NCC(NCc1ccc(-c2ccnc3[nH]ccc23)s1)c1ccccc1 (centres unmarked) [GSK1321565],67%,0%,0%,1%,0%,18%,0%,0%,0%,25%
Cl.Cl.NCC(NC(=O)c1cc(-c2ccccc2)c(-c2ccnc3[nH]ccc23)s1)c1ccccc1 (centres unmarked) [GSK1321561],47%,89%,90%,87%,0%,10%,4%,18%,0%,95.3%
Cl.c1ccc(-c2ccc3c(Nc4ccc5[nH]ncc5c4)ccnc3c2)nc1 [GW440137],18%,63%,73%,28%,1%,71%,57%,94.6%,19%,3%
Nc1ncnc2c1nc(-c1ccccc1)n2-c1ccccc1 [SKF-97293],0%,8%,0%,2%,7%,0%,4%,0%,14%,11%
c1ccc(Oc2ccc(Nc3ccnc4cc(-c5ccc(CNCCN6CCOCC6)o5)ccc34)cc2)nc1 [GW567145],6%,78%,12%,6%,0%,8%,0%,14%,0%,2%
CN1CCN(Cc2cccc(-c3ccc4c(Nc5ccc(Oc6ccccc6)cc5)ccnc4c3)c2)CC1 [GW578342],10%,91.6%,20%,23%,0%,0%,0%,0%,0%,8%
Cl.NC(=O)c1cccc(Nc2nccc(Nc3ccc(Oc4c(Cl)cccc4Cl)c(Cl)c3)n2)c1 [GW659009],15%,67%,0%,85%,100%,0%,0%,0%,7%,0%
